From PubChem BioAssay

Assay: binders of probe aFGF2 on microarray, primary screen, stem cell growth factor project, biochemical, small-molecule microarray, fluorescence 635/667 (AID 1067);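 further: measures binding of biotinylated aFGF2 protein to printed compounds on slides; z-score merges feature fluorescence and signal-to-noise across triplicate slides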
Conditions: higher = more signal

First: Cc1ccc(S(=O)(=O)N2[C@@H](c3ccccc3)C(C(=O)O)=CC[C@H]2c2ccccc2)cc1
Second: NC(=O)[C@H]1[C@@H]2C(=O)O[C@@H](c3ccccc3)[C@@H](c3ccccc3)N2[C@@H](c2ccc(O)cc2)[C@]12C(=O)Nc1ccc(C#CCCO)cc12
The composite z-score of the first is higher: -0.0502 for the first, -0.12 for the second.

Going from `CC[C@H]1C2=C3C(CC[C@H]4C(OC)OC[C@](C)([C@@H]34)N(C(=O)OC(C)(C)C)C2)C(CO)C1CO` (some centres not stated) to `CCCC[C@H]1OB(O)C[C@H]2C1=C(COC)C[C@H]1C(=O)N(Cc3ccccc3)C(=O)[C@H]12`, the composite z-score falls from 0.181 to 0.0644.

Going from `C=CCN1C(=O)[C@@]2(O[C@@H](CCn3cc([C@H](O)c4ccccc4)nn3)[C@H]([Si](C)(C)c3ccc(OC)cc3)[C@H]2C)c2cc(N3CCOC3=O)ccc21` to `COc1ccc(C(=O)Nc2ccc(CN3C(=O)[C@]4(O[C@H](CCn5cc(CCO)nn5)[C@@H]([Si](C)(C)c5ccc(OC)cc5)[C@@H]4C)c4ccccc43)cc2)cc1`, the composite z-score rises from -0.104 to 0.0331.

First: CO[C@@H]1COC(=O)CC=C[C@@H](C)[C@H](OC)COC(=O)CC=C[C@H]1C
Second: CO[C@H]1COC(=O)CC=C[C@H](C)[C@@H](OC)COC(=O)CC=C[C@@H]1C
The composite z-score of the first is lower: -0.14 for the first, -0.0775 for the second.

Going from `C=CC[C@@]1(C(=O)N2CCOCC2)N=C(c2ccc(OCCCO)cc2)O[C@@H]1c1ccccc1` to `CC(C)(C)OC(=O)CC[C@@]1(C(=O)NCc2ccccc2)N=C(c2ccc(OCCCO)cc2)O[C@@H]1c1ccccc1`, the composite z-score rises from -0.117 to 0.0096.

Going from `COc1ccc([Si](C)(C)[C@@H]2[C@@H](CCO)O[C@]3(C(=O)N(Cc4ccc(NC(=O)[C@H](C)O)cc4)c4ccccc43)[C@H]2C)cc1` to `COc1ccc([Si](C)(C)[C@H]2[C@H](CC(=O)N(CCO)Cc3ccccc3)O[C@@]3(C(=O)N(C)c4ccccc43)[C@@H]2C)cc1`, the composite z-score rises from -0.0606 to 0.0248.

Going from `CO[C@H]1O[C@H](CO)[C@@H](OC(=O)Nc2ccc3c(c2)OCO3)[C@H](OC(=O)Nc2ccccc2)[C@@H]1OC(=O)Nc1ccccc1` to `CCc1cccc(NC(=O)O[C@H]2[C@H](OC(=O)Nc3ccccc3)[C@@H](OC(=O)Nc3ccccc3)[C@@H](OC)O[C@@H]2CO)c1`, the composite z-score rises from 0.0654 to 0.216.

Compared with `C[C@@H]1CC[C@H]2C(=O)N3CCC[C@H]3C(=O)N2[C@H]1c1ccc(Br)cc1`, `O=C1C[C@@](C(=O)NCCN2CCOCC2)(c2ccc([N+](=O)[O-])cc2)[C@@H](c2ccc(CO)cc2)N1C1CCCCC1` is higher in composite z-score: -0.11 for the first, 0.11 for the second.

Compared with `C=CCNC(=O)[C@H]1[C@@H]2C(=O)O[C@@H](c3ccccc3)[C@@H](c3ccccc3)N2[C@@H](c2ccc(O)cc2)[C@]12C(=O)Nc1ccc(C#CCNC(N)=O)cc12`, `O=C1O[C@@H](c2ccccc2)[C@@H](c2ccccc2)N2[C@@H](c3ccccc3OCCO)[C@]3(C(=O)Nc4ccc(C#CC5=CCCCC5)cc43)[C@@H](C(=O)O)[C@H]12` is higher in composite z-score: -0.128 for the first, 0.0248 for the second.

Going from `O=C(NCc1ccccc1)[C@@]1(Cc2ccccc2)COC(c2ccc(OCCCO)cc2)=N1` to `CCC#CCN(Cc1ccccc1Br)[C@H](/C=C/c1ccccc1)[C@@H](O)Cc1ccccc1`, the composite z-score rises from -0.255 to -0.176.

Going from `O=C1C2C=CC(C(O)c3ccccc3)N(n3cnnc3)C2C(=O)N1Cc1ccccc1` (configuration not stated) to `O=C1c2ccccc2[C@](Cc2ccccc2I)(C(=O)NCC(F)(F)F)[C@H](c2ccc(CO)cc2)N1Cc1ccccc1C(F)(F)F`, the composite z-score falls from -0.0598 to -0.0856.

Compared with `COCCCNC(=O)[C@@]1(Sc2ccc(C)cc2)CC(=O)N(Cc2cc(C(F)(F)F)cc(C(F)(F)F)c2)[C@@H]1c1ccc(CO)cc1I`, `COCCOC(=O)N1C(=O)[C@@]2(c3cc(C#CCNC(N)=O)ccc31)[C@H](C(=O)N1CCCCCCC1)[C@H]1C(=O)O[C@H](c3ccccc3)[C@H](c3ccccc3)N1[C@@H]2c1ccccc1OCCO` is higher in composite z-score: -0.147 for the first, 0.129 for the second.

Going from `CC1CC/C=C\[C@H]2OC34C=CCN(Cn5nnc6ccccc65)C(=O)[C@H]3N(C(C)CO)C(=O)[C@@H]4C2C(=O)O1` (some centres not stated) to `C[C@H]1NC(=O)[C@@H](C)NC(=O)[C@@]23C(=O)N[C@@H](Cc4ccccc4)C2[C@H](C)[C@@]2(C)O[C@H]2C3/C=C/C/C=C\CNC1=O` (some centres not stated), the composite z-score rises from -0.171 to -0.083.

Compound `C=CCNC(=O)[C@H]1[C@@H]2C(=O)O[C@@H](c3ccccc3)[C@@H](c3ccccc3)N2[C@@H](c2ccccc2OCCO)[C@]12C(=O)N(C(=O)OCCOC)c1ccc(C#CCC(C(=O)OC)C(=O)OC)cc12` has a composite z-score of 0.0556.
